# Compound activity (PubChem BioAssay)
# This is a sample that favours compounds with a hit; in the whole collection about 1.1% have one here.
# ID4 binder = binders of human ID4 protein, primary screen, biochemical, small molecule microarray, single point; AID 624137, 2012; 31,000 compounds, 1.2% hits; Flag-ID4 binding, fluorescence F/B; DNA-binding protein inhibitor ID-4 (Homo sapiens), P47928; calls only; call rule not given here;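 also: a binder raises fluorescence above local background on the spot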
# STK33 kin inh = STK33 kinase inhibitors, primary screen, biochemical, luminescence, ADP-Glo, MBP substrate; inhibition, % at 12.5 µM; 27,000 compounds, 0.44% hits; AID 2322, 2010; in the data active = inhibition above about 20%
# Target sequence (Q9BYT3 whole entry, looked up): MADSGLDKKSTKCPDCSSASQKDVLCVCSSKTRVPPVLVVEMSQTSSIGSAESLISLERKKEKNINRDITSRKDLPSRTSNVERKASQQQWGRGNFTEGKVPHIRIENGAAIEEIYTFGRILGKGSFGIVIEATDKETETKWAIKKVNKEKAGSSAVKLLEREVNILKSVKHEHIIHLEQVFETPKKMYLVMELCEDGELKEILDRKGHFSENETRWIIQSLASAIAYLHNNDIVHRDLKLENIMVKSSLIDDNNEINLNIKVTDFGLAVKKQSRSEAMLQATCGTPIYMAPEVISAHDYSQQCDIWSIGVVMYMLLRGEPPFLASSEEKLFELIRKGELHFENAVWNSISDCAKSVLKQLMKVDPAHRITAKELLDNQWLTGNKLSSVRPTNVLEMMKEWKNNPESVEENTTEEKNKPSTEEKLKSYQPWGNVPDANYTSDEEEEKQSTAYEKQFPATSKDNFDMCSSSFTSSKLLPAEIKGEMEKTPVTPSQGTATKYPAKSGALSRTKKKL
# * = called active by the depositor; i = inactive; . = no result shown; + = active, no number.
SMILES,ID4 binder,STK33 kin inh
O=C1NCC(=O)N2[C@@H]1C[C@@H](C(=O)NCc1ccc(F)cc1)[C@H]2c1cccc(OCCO)c1,+,-2.7
COc1cc2c(ccc3cc(OC)c(OC)c(O)c32)cc1O,i,29.8*
O=C(COc1ccc([N+](=O)[O-])cc1)Nc1ccccc1N1CCN(C(=O)c2ccc(Cl)cc2)CC1,i,-1.5
O=C(NCc1ccc(F)cc1)[C@H]1C[C@H]2C(=O)N3CCC[C@H]3C(=O)N2[C@H]1c1cccc(OCCO)c1,+,1.4
COc1ccc(NC(=O)CSc2nnc(-c3ccco3)n2-c2ccccc2)cc1,i,-5.2
COc1ccc(OC)c2c(=S)c3ccccc3[nH]c12,i,.
COC(=O)c1cc(OC)c(OC)cc1NC(=O)C(C)Oc1ccc(OC)cc1 (stereo unspecified),i,1.7
COc1ccc(NC(=O)c2ccc(OC(C)C(=O)O)cc2)cc1Cl (stereo unspecified),+,-0.6
N#Cc1ccc(NC(=O)CCC(=O)O)cc1,i,1.4
Cc1ccc(S(=O)(=O)NCCN2CCOCC2)cc1-c1nnc2c3ccccc3c(C)nn12,i,-0.1
COc1ccc(CN(C)C[C@@H]2Oc3ccc(NC(=O)Nc4ccc5c(c4)OCO5)cc3CC(=O)N([C@@H](C)CO)C[C@H]2C)cc1,+,.
CCc1c(C)sc(NC(=O)c2cc(-c3ccccn3)nc3c(C)cccc23)c1C(=O)N1CCCCC1,i,2.8
CC(C)[C@H](N)C(=O)N[C@@H](Cc1c[nH]c2ccccc12)C(=O)O,.,3.3
C[C@@H]1CN([C@H](C)CO)C(=O)c2cc(-c3ccc(C#N)cc3)cnc2O[C@H]1CN(C)Cc1ccncc1,+,.
CC1(C)Cc2c(sc3nc(SCc4ccccc4)nc(NCc4ccco4)c23)CO1,i,-3.4
Cc1c(Cl)cccc1NC(=O)CSc1nnc(-c2ccc(Cl)c(Cl)c2)n1C,i,1.5
O=C(O)c1cc(NC(=O)C2CCCO2)cc(NC(=O)C2CCCO2)c1 (stereo unspecified),+,-0.4
CCCc1c(C(=O)O)c(O)cc2c1C(=O)c1c(O)cccc1C2=O,i,-1.7
c1ccc(-c2noc(COc3cccc4ccccc34)n2)nc1,i,-0.8
COc1cccc(/C=C/c2cc(C(F)(F)F)[nH]c(=O)n2)c1OCC(=O)O,i,4.2
COc1cc2nccc(Oc3ccc(NC(=O)Nc4ccc(F)cc4F)c(F)c3)c2cc1OC,+,.
O=[N+]([O-])c1ccccc1S(=O)(=O)N1CCN(Cc2cccc(OCCO)c2)CC1,i,-0.6
C[C@@H]1CN([C@H](C)CO)C(=O)c2cc(-c3ccncc3)cnc2O[C@H]1CN(C)Cc1ccc(F)cc1,i,.
CCn1c(=O)c2c3c(sc2n2c(SCC(=O)Nc4ccc(Cl)cc4)nnc12)CCCC3,i,2.9
COc1c(O)c(O)cc2ccc3cccc(O)c3c12,.,-6.5
SMILES,ID4 binder,STK33 kin inh
CC/C=C\C/C=C\C/C=C\CCCCCCCCCCCC(=O)O,i,-1.0
CNCCNS(=O)(=O)c1cccc2cnccc12,i,22.2*
O=C(CSc1n[nH]c(-c2ccncc2)n1)N1c2ccccc2Sc2ccccc21,i,1.8
O=c1c(O)c(-c2ccc(O)cc2)oc2cc(O)cc(O)c12,.,33.5*
O=C(NCc1ccc(F)cc1)[C@@H]1C[C@@H]2C(=O)N3CCC[C@H]3C(=O)N2[C@@H]1c1cccc(OCCO)c1,i,-5.7
C[C@H]1CN([C@@H](C)CO)C(=O)c2cc(NS(C)(=O)=O)ccc2O[C@H]1CN(C)C(=O)Nc1ccccc1,.,-1.9
O=C(Nc1ccccc1C(=O)O)c1cccc(S(=O)(=O)Nc2ccccc2)c1,i,-1.6
O=C(Nc1ccc(S(=O)(=O)NCC2CCCO2)cc1)C1CCCO1 (stereo unspecified),i,-0.5
Cc1nc2nc(NCc3cccc([N+](=O)[O-])c3)[nH]n2c(=O)c1Cc1ccccc1,i,0.7
COC(=O)c1c(-c2ccc(OC)c(OC)c2)csc1NC(=O)COc1ccccc1,i,0.1
COc1cc(C(C)CC(C)(O)CC(=O)O)oc(=O)c1C (stereo unspecified),.,1.0
C[C@H](CO)N1C[C@H](C)[C@@H](CN(C)Cc2cncnc2)Oc2ncc(C#Cc3ccccn3)cc2C1=O,+,.
O=c1cc(-c2ccccc2)oc2cccc(O)c12,i,14.8
COc1ccc(N2C(=O)CC(SCCc3nc4ccccc4[nH]3)C2=O)cc1 (stereo unspecified),i,-0.4
